{
  "source": "ChEMBL document CHEMBL3988442",
  "about": "“University of Dundee, Small-Polar-MMV Screening Library” (2021)",
  "note": "In all, about 48,000 compounds went through this assay and about 13,000 (27%) showed an effect of 50% or more. The list shows a part of the results.",
  "data": [
    {"test_system": "Wolbachia pipientis", "assay": "Anti-Wolbachia Cell-Based Screen", "assay_type": "functional", "parameters": "scale not given: in the data most compounds retested in dose-response had high values", "conditions": "5 µM", "units": {"Percent Effect": "%"}, "values": [
      {"smiles": "Cc1cc(S(=O)(=O)Nc2cccc(-n3cccc3)c2)sc1C(=O)O", "Percent Effect": -5.79},
      {"smiles": "CCN1CCN(c2ccc(F)cc2C(C)NCc2ccnn2C)CC1", "note": "(stereo not given)", "Percent Effect": -1.019},
      {"smiles": "OC1(CNCc2ccc(F)c(C(F)(F)F)c2)CCOC1", "note": "(stereo not given)", "Percent Effect": -11.97},
      {"smiles": "Cc1cccc(-c2ncc(CNC(C)CO)cn2)c1", "note": "(stereo not given)", "Percent Effect": -5.698},
      {"smiles": "O=C(O)C(F)(F)F.O=S(=O)(C1CC1)N1CCO[C@@H]2CN(Cc3cccs3)C[C@@H]2C1", "Percent Effect": 3.839},
      {"smiles": "Fc1cnc(N2CC[C@@H]3O[C@@H](COCc4ccccn4)CC[C@@H]32)nc1.O=C(O)C(F)(F)F.O=C(O)C(F)(F)F", "Percent Effect": -20.87},
      {"smiles": "CCS(=O)(=O)CCCN1CCSCC1c1ccc(Cl)cc1", "note": "(stereo not given)", "Percent Effect": 4.065},
      {"smiles": "Cn1c(C(=O)N2CCC(C(N)=O)C2)c(Cl)c2ccccc21", "note": "(stereo not given)", "Percent Effect": 50.27},
      {"smiles": "Cc1ncccc1NC(=O)c1nc2c(n1C)CCN(C(=O)C1CC1)C2", "Percent Effect": 102},
      {"smiles": "CCc1c(NCc2ccc(F)cc2)cnn1CC(C)C", "Percent Effect": 0.9512},
      {"smiles": "CN(C)Cc1ccnc(C2CCCN2Cc2ccc3ncccc3c2)n1", "note": "(stereo not given)", "Percent Effect": 102.5},
      {"smiles": "Clc1cccc(-c2cccc(N3CCC(NC4CCOCC4)CC3)c2)c1", "Percent Effect": 91.89},
      {"smiles": "CN(C)C(=O)C1CCC2(CCN(C(=O)Nc3cccc(F)c3)CC2)O1", "note": "(stereo not given)", "Percent Effect": 98.46},
      {"smiles": "COc1ccc(CN2CCN(c3ncc(Cl)cn3)CC2)cc1", "Percent Effect": -2.887},
      {"smiles": "O=C(c1cnccn1)N1CCc2c(COCC3CC3)cncc2C1", "Percent Effect": -0.9982},
      {"smiles": "Cn1cnnc1S(=O)(=O)C1CCN(C(=O)c2cccs2)CC1", "Percent Effect": -12.26},
      {"smiles": "Cc1cc(CN(C)C(=O)C2CCCN(C(=O)c3ccc(Cl)cc3)C2)no1", "note": "(stereo not given)", "Percent Effect": -5.924},
      {"smiles": "COc1ccc(C(C)NCc2c[nH]nc2C)cc1OC.Cl", "note": "(stereo not given)", "Percent Effect": -6.737},
      {"smiles": "O=C(c1ccc(F)c(F)c1)N1CCCCC1c1nc[nH]n1", "note": "(stereo not given)", "Percent Effect": 17.06},
      {"smiles": "COc1ncc(-c2ccc(O)cc2)c(OC)n1", "Percent Effect": 83.6},
      {"smiles": "Cc1cnn(CC(C)NCc2nc(-c3cccnc3)no2)c1", "note": "(stereo not given)", "Percent Effect": 10.95},
      {"smiles": "CCN(Cc1ccc2c(c1)OCCO2)C(=O)NCc1cc[nH]n1", "Percent Effect": -1.226},
      {"smiles": "Cc1cnn(CC2CCCN2C(=O)c2cccc(S(C)(=O)=O)c2)c1", "note": "(stereo not given)", "Percent Effect": 115.2},
      {"smiles": "CC(O)CN1CC2(CCC1=O)CCN(Cc1cc(F)ccc1Cl)CC2", "note": "(stereo not given)", "Percent Effect": 0.5458},
      {"smiles": "O=C(CCn1cc(Cl)cn1)Nc1nncs1", "Percent Effect": -12.52},
      {"smiles": "CN(Cc1ccc2c(c1)OCCO2)C(=O)Cn1ccccc1=O", "Percent Effect": -2.106},
      {"smiles": "CN1CCC(N(C)C(=O)c2cnn(-c3cc(F)ccc3F)c2N)CC1", "Percent Effect": 123.1},
      {"smiles": "CCc1nc2n(n1)CC(NCC(=O)Nc1cc(C)on1)CC2", "note": "(stereo not given)", "Percent Effect": -10.03},
      {"smiles": "C[C@@H]1CN(CC(C)(C)N2CCOCC2)C[C@@]1(O)C1CC1", "Percent Effect": 17.03},
      {"smiles": "O=C(COCC1CC1)N1CCN(C(=O)Cc2ccccn2)CC1", "Percent Effect": 1.286},
      {"smiles": "CCc1nnsc1C(=O)N1CCN(CC(O)CC)CC1", "note": "(stereo not given)", "Percent Effect": -1.027},
      {"smiles": "O=C(NC1CC1)[C@H]1C[C@H]2OCC[C@H]2N(Cc2ccc(F)cc2)C1.O=C(O)C(F)(F)F", "Percent Effect": -3.794},
      {"smiles": "COc1cc(F)ccc1NC(=O)NCCNC(=O)OC(C)(C)C", "Percent Effect": 3.046},
      {"smiles": "CCOc1ncc(NC(=O)c2ccco2)c(OCC)n1", "Percent Effect": 6.887},
      {"smiles": "CC(C)OCCOCc1cccc(NC(=O)NCc2ccncc2)c1", "Percent Effect": 3.047},
      {"smiles": "N#Cc1ccc(CNc2ncc(C#N)cc2Cl)cc1", "Percent Effect": 12.93},
      {"smiles": "CC(C)Nc1nc(-c2ccccc2)nc2c1CCN(C(=O)C1CC1)CC2.O=C(O)C(F)(F)F", "Percent Effect": 99.02},
      {"smiles": "O=C1O[C@@H]2CN(c3ncccn3)C[C@@H]2N1CCCc1ccc(F)cc1", "Percent Effect": 0.8552},
      {"smiles": "Cc1ccc(CN(C)C(=O)CN2CCCCC2Cn2cncn2)o1", "note": "(stereo not given)", "Percent Effect": -8.08},
      {"smiles": "CC(=O)N(Cc1ncc(C)o1)C1CCN(Cc2noc(C)n2)C1", "note": "(stereo not given)", "Percent Effect": 3.628},
      {"smiles": "Cc1cc(NC(C)C(=O)NCC(F)(F)F)nc(-c2ccncc2)n1", "note": "(stereo not given)", "Percent Effect": 14.05},
      {"smiles": "O=c1n(CCSCc2ccccc2F)nc2ccccn12", "Percent Effect": 16.6},
      {"smiles": "CCN(C)C(=O)c1ccc2c(c1)C(c1nc[nH]n1)CN2S(C)(=O)=O", "note": "(stereo not given)", "Percent Effect": -2.777},
      {"smiles": "Fc1ccc(-n2cccn2)c(CN2CCCCC2CCn2ccnc2)c1", "note": "(stereo not given)", "Percent Effect": 6.266},
      {"smiles": "COC(=O)C1CCCCN1C(=O)c1ccc(N(C)C)cc1F", "note": "(stereo not given)", "Percent Effect": -10.97},
      {"smiles": "CC(NCCn1cccn1)c1ccc(F)cc1F", "note": "(stereo not given)", "Percent Effect": 14.02},
      {"smiles": "CN(C)C(C(=O)N1CCC(CCO)CC1)c1ccccc1F", "note": "(stereo not given)", "Percent Effect": -9.373},
      {"smiles": "CCCc1cc(C(=O)Nc2nc(SC)ns2)[nH]n1", "Percent Effect": -43.27},
      {"smiles": "CCc1ccc(CN2CCCC(c3nn(C)c(=O)n3CC)C2)nc1", "note": "(stereo not given)", "Percent Effect": 20.88},
      {"smiles": "CC(C)CN1CCC2(CC1)CC(NS(C)(=O)=O)c1ccccc1O2.O=C(O)C(F)(F)F", "note": "(stereo not given)", "Percent Effect": 99.03},
      {"smiles": "COCCN(Cc1ccccc1C)c1nc(C)nc2oc(C)nc12", "Percent Effect": 9.543},
      {"smiles": "COCc1nnn2c1CN(C(=O)c1c[nH]cn1)CCC2", "Percent Effect": -0.6058},
      {"smiles": "CN(c1ncc(C(=O)NCc2ccccc2)c(N)n1)C1CCCCC1", "Percent Effect": 2.294},
      {"smiles": "CCn1nc(C)c(CN(CCCN(C)C)Cc2ccccn2)c1C", "Percent Effect": 80.15},
      {"smiles": "CSc1ccc(C(=O)N2CC(=O)N(CC(C)(C)C)CC(O)C2)cc1", "note": "(stereo not given)", "Percent Effect": 76.9},
      {"smiles": "CCOCC1COCCC12CCN(C(=O)C1=CCCC1)CC2", "note": "(stereo not given)", "Percent Effect": -18.23},
      {"smiles": "CN1C(=O)c2ccc(C(=O)N(Cc3cnn(C)c3)C3CC3)cc2C1=O", "Percent Effect": 106.1},
      {"smiles": "Cc1cccc(NC(=O)N(CCC(F)(F)F)C[C@H](O)CO)c1", "Percent Effect": -5.672},
      {"smiles": "CCNC(=O)[C@@H]1C[C@@H](NC(=O)c2ccc(C)s2)CN1Cc1ccccn1", "Percent Effect": 112.7},
      {"smiles": "CN(C)C(=O)c1n[nH]c2c1CN(CC1CCC1)C2.O=C(O)C(F)(F)F.O=C(O)C(F)(F)F", "Percent Effect": 93.12},
      {"smiles": "O=C1CCOC[C@]2(CN(Cc3ccccc3)C[C@H]2c2cccc(F)c2)N1", "Percent Effect": 100.5},
      {"smiles": "CCN1C(=O)[C@]2(CC[C@@H]3CN(S(=O)(=O)CC(C)C)C[C@@H]32)N=C1C", "Percent Effect": -19.96},
      {"smiles": "CCCn1nc(C)c(CN(CCN(C)C)Cc2ccccn2)c1C", "Percent Effect": 95.65},
      {"smiles": "OC1(CN2CCCC2)CCCN(Cc2cnc(-c3ccco3)nc2)C1", "note": "(stereo not given)", "Percent Effect": -19.31},
      {"smiles": "Cc1n[nH]c(CN2CCN(c3ncnc4scc(C)c34)CC2)c1Cl", "Percent Effect": -1.697}
    ]}
  ]
}
